Consider 46 compounds from PubChem BioAssay (NCI).

Compounds without any hit were thinned out: in the full panel of roughly 79,000, 15% have a hit. A number with no mark means an inactive call. Activity calls are given as the source filed them. Rule as the data show it: active = growth inhibition above about 70%; inactive = the rest. *1 amine or outer side, *2 acyl side, *3 side chain or, on linkers, in order; H or OH if unused. Where a SMILES comes first, the peptide text is derived from it. Bridges are numbered along the chain shown (N, C = ends). [ ]: non-standard residue; d: D form. The star is where a group is joined. X16 = CC(C)C(C)C(C(=O)[*:2])N(C)[*:1]; Picolinoyl(3-OH) = O=C(c1ncccc1O)*; NMePhg = CN[CH](C(=O)O)c1ccccc1; Hyp = O=C(O)[CH]1C[CH](O)CN1; Sar = CNCC(=O)O

Test [1] is described as follows: NCI Yeast Anticancer Drug Screen. Data for the rad50 strain (AID 155).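 Also: 0% = growth of vehicle-only cultures of the same strain.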 The following applies: S. cerevisiae rad50 strain growth inhibition; at 50.0 µM; stronger effect = higher value. An outline of the steps: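 Genetically altered yeast (DNA repair pathway); compound treatment; growth inhibition vs vehicle ctrl.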
Test [2] is described as follows: NCI Yeast Anticancer Drug Screen. Data for the mec2-1 strain (AID 157). The note with it: S. cerevisiae mec2-1 strain, at 50.0 µM, stronger effect = higher value. In a few lines:
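Cells of the genetically defined mec2-1 yeast strain are incubated with test compound. Inhibition of growth is calculated against vehicle-treated controls.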

The nature of test [3]: NCI Yeast Anticancer Drug Screen. Data for the sgs1 mgt1 strain (AID 161).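 Also: 0% = growth of cultures given vehicle only.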 The following applies: S. cerevisiae sgs1 mgt1 strain, at 50.0 µM, stronger effect = higher value. An outline of the steps: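 Mutant yeast exposed to compound; growth scored against vehicle-only wells.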
The nature of test [4]: NCI Yeast Anticancer Drug Screen. Data for the cln2 rad14 strain (AID 165).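 Also: 0% = growth equal to vehicle treated cultures.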 The note with it: S. cerevisiae cln2 rad14 strain, at 50.0 µM, stronger effect = higher value. An outline of the steps:
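The screen exposed genetically defined yeast (cln2 rad14) to test compounds and scored growth inhibition relative to vehicle-treated controls.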

The nature of test [5]: NCI Yeast Anticancer Drug Screen. Data for the bub3 strain (AID 167). The following applies: S. cerevisiae bub3 mutant strain, at 50.0 µM, stronger effect = higher value. An outline of the steps: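 Yeast carrying a defined mutation is treated with each compound, and growth is compared with that of vehicle-exposed cells to give inhibition.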
Test [6] is described as follows: NCI Yeast Anticancer Drug Screen. Data for the mlh1 rad18 strain (AID 175). The note with it: S. cerevisiae mlh1 rad18 strain growth inhibition; at 50.0 µM; stronger effect = higher value. In a few lines: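 Compound-treated yeast growth, normalised to vehicle controls. Strain bears defined DNA repair mutations.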

Turning to `Cc1cc(NS(=O)(=O)c2ccc(Nc3c4ccccc4nc4c(C(=O)NCCN(C)C)ccc(Cl)c34)cc2)no1`, the growth inhibition is -9.25% in test [1]; 17.1% in test [2]; -2.4% in test [3]; 6.1% in test [4]; -3.25% in test [5].
For `CC1CC12OC(=O)N(c1cc(Cl)cc(Cl)c1)C2=O` (stereo unspecified) the same measures were 1.7%, 8.9%, 14.3%, 35.1% and -2.05%.
The matching figures for `CCc1ccccc1NC(=O)C(=O)C(C(=O)c1ccc(OC)cc1)c1ccc(OC)cc1` (stereo unspecified): 19%, 11.9%, 5.4%, 16.4% and 4.45%.
In the case of `O=C(OCC1OC(n2cnc3c(Cl)ncnc32)C(OC(=O)c2ccccc2)C1OC(=O)c1ccccc1)c1ccccc1` (stereo unspecified), the growth inhibition in test [1] is -16.6%; in test [2], -21.2%; in test [3] it was -13.2%; in test [4], 5.6%; in test [5], -12.8%.
The matching figures for `CN(CN(C)/N=C/c1ccc(Cl)cc1)/N=C/c1ccc(Cl)cc1`: 1.05%, 11.6%, 7.95%, 12.8% and -4.8%.
As for `CCN1CCCC(N)C1` (stereo unspecified), the growth inhibition was -26.1% in test [1]; -23.2% in test [2]; -34.9% in test [3]; 11.8% in test [4]; -41.8% in test [5].
For `OCC(OC/C=C/CCl)c1ccc(Cl)cc1` (stereo unspecified) the same measures were -6.75%, 8.7%, 0.2%, -0.15% and -9.5%.
For `Clc1ccc(N=Cc2ccc(C=Nc3ccc(Cl)c(Cl)c3)cc2)cc1Cl` the same measures were -7.7%, -21.8%, 15.7%, 11% and 16.9%.
Turning to `CCC1(CC)C(=O)N(C(=O)c2ccc(C)cc2)N(C(=O)c2ccc(C)cc2)C1=O`, the growth inhibition in test [1] was 3.65%; in test [2] it was -6.1%; in test [3], 14.6%; in test [4], 18.1%; in test [5] it was 2.8%.
For `O=C(Nc1ccsc1)c1ccccc1` the same measures were -10.8%, -8.7%, -19.3%, -58.2% and -27.4%.
The matching figures for `COc1ccc2c(c1)[n+]([O-])c(/C(C)=N/NC(=O)c1ccccc1O)c(C)[n+]2[O-]`: 16.2%, -3.9%, 9.45%, -106% and -3.35%.
For `O=C1CC(=O)N(CCc2ccccc2)S(=O)(=O)N1CCc1ccccc1` the same measures were -8.9%, -21.4%, -14.2%, 30.4% and -15.2%.
In the case of `CCCCCCCCCC(=O)N(C)OC`, the growth inhibition in test [1] was 6.1%; in test [2], 4.3%; in test [3] it was 7.05%; in test [4], 1.3%; in test [5], -4.6%.
The matching figures for `CCOC(OCC)/C(C)=N/N(C)C`: 5.05%, 8.95%, -5.35%, 7.3% and -6.1%.
For `CC(=O)c1ccc(C(=O)c2cccnc2)cc1` the same measures were -17%, -9.2%, -0.4%, -49.3% and -14.7%.
The matching figures for `CSC1=NC=C(C#N)C2=NC(c3ccc(Cl)cc3)NN12` (stereo unspecified): 1.95%, 2%, 17.2%, 16.3% and 15.8%.
Regarding `O=c1cc(-c2ccc(F)cc2)oc2ccccc12`, the growth inhibition in test [1] was 40%; in test [2] it was -7.45%; in test [3], -9.05%; in test [4], 0.95%; in test [5], 13.7%.
As for `CN(C)c1ccc([O-])cc1.CN(C)c1ccc([O-])cc1.CN(C)c1ccc([O-])cc1.CN(C)c1ccc([O-])cc1.[Ti+4]`, the growth inhibition in test [1] was 26.9%; in test [2], -19.4%; in test [3] it was 4.65%; in test [4], 19.3%; in test [5] it was 4.95%.
For `CC(=O)OC1/C=C(\C)C(OC(C)=O)C/C=C(/C)CCC2C(/C=C/C1=O)C2(C)C` (stereo unspecified) the same measures were 78.9% (active), 74.4% (active), 78.1% (active), 64.1% and 71.2% (active).
For `CCCC(=O)Nc1cc(C(=O)N2C[C@H]3C[C@@]34C2=CC(=O)c2[nH]cc(C)c24)n(COC)c1` the same measures were 43.9%, 59.2%, 68.2%, 41.4% and 5.85%.
For `O=Cc1cc2c(cc1Br)OCO2` the same measures were 39.7%, 16.1%, 22.3%, 10.2% and -25.6%.
Take `O=C(/C=C/c1ccc(F)c(F)c1)OCCc1ccccc1`: the growth inhibition is 28.1% in test [1]; 29% in test [2]; 32.7% in test [3]; 28.9% in test [4]; 40.9% in test [5].
`CCOC(=O)C1Cc2cc(C)c(C)cc2N(C)C1=O` (stereo unspecified): the growth inhibition in test [1] was 7.6%; in test [2], -10.2%; in test [3] it was 5.9%; in test [4], -22.5%; in test [5] it was 22.1%.
In the case of `CC(=O)c1c(-c2ccccc2)noc1C`, the growth inhibition in test [1] is 7.35%; in test [2], -7.35%; in test [3] it was -7.55%; in test [4] it was -37.4%; in test [5], -12.8%.
For `CC(=O)Nc1ccc2c(Br)ccc3c2c1CC3` the same measures were 0.8%, -1.55%, 4.3%, 0.6% and 6.6%.
The matching figures for `CC[N+](C)(CC)CCOc1ccc(Cc2nc3c([nH]2)c(=O)n(C)c(=O)n3C)cc1`: 8.15%, 5.9%, 13.8%, -4.4% and -9.6%.
For `c1ccc(C2(c3ccccc3)c3ccccc3-c3ccccc32)cc1` the same measures were -16.2%, 17.4%, 20.3%, -17.9% and -26.9%.
Take `CC(=O)c1cc(Cl)ccc1OCC(O)CNc1ccc(Cl)cc1C(=O)c1ccccc1` (stereo unspecified): the growth inhibition in test [1] is 17.6%; in test [2] it was 37.6%; in test [3], 10.3%; in test [4], 34%; in test [5], -3.85%.
The matching figures for `CCCCOC(=O)NCNC(=O)OCCCC`: 23.2%, -7.1%, -2.1%, -15% and 1.6%.
The matching figures for `CC(C)=CCNc1ncnc2c1ncn2CCC#N`: -24.1%, -6.55%, -16.9%, 5.1% and -35.8%.
The matching figures for `CN(C)c1ccc(/C=C(\C#N)c2c(Cl)cccc2Cl)cc1`: -13.9%, -8.55%, -11.1%, -25.4% and 8.3%.
`CC(C)CC1NC(=O)C(NC(=O)c2ncccc2O)C(C)OC(=O)C(c2ccccc2)N(C)C(=O)C(C)NC(=O)C(C(C)C(C)C)N(C)C(=O)CN(C)C(=O)C2CC(O)CN2C1=O` (stereo unspecified) ({Picolinoyl(3-OH)}-TL[Hyp][Sar][X16]A[NMePhg]; ester 1-C; configuration not given here): the growth inhibition was 15.8% in test [1]; 3.65% in test [2]; 19.1% in test [3]; 3% in test [4]; -10.9% in test [5].
The matching figures for `O=C(O)C1CSC(c2cccs2)N1` (stereo unspecified): -19.2%, -46.5%, -4.4%, 1.4% and -32.2%.
`c1ccn2c(CCc3nnc4ccccn34)nnc2c1`: the growth inhibition was -1.75% in test [1]; -8.4% in test [2]; -6.35% in test [3]; -18.3% in test [4]; -1.9% in test [5].
For `OC1(c2cccc(Cl)c2)C2=NCCCN2c2ccccc21` (stereo unspecified) the same measures were 5.05%, 8.45%, 6.7%, 21.6% and -28.4%.
For `Cc1nc2ccccc2c(=O)n1NC(=S)Nc1ccc(Cl)cc1` the same measures were 3.6%, -31.2%, 4.25%, -23.6% and -18.4%.
For `CCOC(=O)c1nnsc1NC(=O)Nc1ccc(Cc2ccc(NC(=O)Nc3snnc3C(=O)OCC)cc2)cc1` the same measures were -14.3%, 8.25%, 12.2%, 18.3% and 5.45%.
With `CCOC(=O)c1cnc(=S)[nH]c1N`, the growth inhibition in test [1] is 40.5%; in test [2], -8.35%; in test [3], -19.2%; in test [4], 7.9%; in test [5], -3.15%.
The matching figures for `C1#CCSCC#CCSC1`: 14.2%, 3.4%, 11.1%, 24.2% and 40%.
As to `CCOC(=O)c1c[nH]c(C(=O)OCC)c1C`, the growth inhibition was 14.4% in test [1]; 6.6% in test [2]; 4.2% in test [3]; -59.9% in test [4]; -4.5% in test [5]; 14.2% in test [6].
As for `Clc1ccc(/C=N/c2ccccn2)cc1`, the growth inhibition was -37.2% in test [1]; -51.4% in test [2]; -22.8% in test [3]; 19.9% in test [4]; -54.1% in test [5]; -31.1% in test [6].
For `CNC(=O)C1CCCN1C(=O)C(Cc1cnc[nH]1)NC(=O)C1CCC(=O)N1` (stereo unspecified), the growth inhibition in test [1] was -21.2%; in test [2] it was -13.9%; in test [3] it was -11.6%; in test [4], 11.9%; in test [5], -14.1%; in test [6] it was -16.8%.
Turning to `COC(=O)c1ccccc1N=NNc1ccc(C)c(Cl)c1`, the growth inhibition in test [1] was 36.2%; in test [2] it was 0.55%; in test [3], -1.2%; in test [4] it was -11.4%; in test [5], 5.7%.
Turning to `COc1ccc(/C(=N\O)C(c2ccc(OC)cc2)C(Cl)(Cl)Cl)cc1` (stereo unspecified), the growth inhibition is 52.8% in test [1]; 38.9% in test [2]; 38.9% in test [3]; 14.7% in test [4]; 16.6% in test [5]; 44.9% in test [6].
On to `CN(/N=C/c1ccnc2ccccc12)c1ccc([N+](=O)[O-])cc1[N+](=O)[O-]`, for which the growth inhibition in test [1] was -31.3%; in test [2] it was -10.9%; in test [3] it was -19.5%; in test [4] it was 8.1%; in test [5] it was -6.95%; in test [6] it was -12.6%.
In the case of `N#CC(c1ccccc1)c1cccc(C(=O)O)c1` (stereo unspecified), the growth inhibition in test [1] is -16.9%; in test [2], -13.5%; in test [3] it was 5.6%; in test [4], -20.4%; in test [5] it was -25.9%; in test [6] it was 5.45%.
